According to the supplement of paper PMC10681739:

target: T1, ETS1 (UniProt P14921); test: TF binding intensity (PBM fluorescence), negative control probe (arbitrary fluorescence units); higher = stronger binding
T1 sequence: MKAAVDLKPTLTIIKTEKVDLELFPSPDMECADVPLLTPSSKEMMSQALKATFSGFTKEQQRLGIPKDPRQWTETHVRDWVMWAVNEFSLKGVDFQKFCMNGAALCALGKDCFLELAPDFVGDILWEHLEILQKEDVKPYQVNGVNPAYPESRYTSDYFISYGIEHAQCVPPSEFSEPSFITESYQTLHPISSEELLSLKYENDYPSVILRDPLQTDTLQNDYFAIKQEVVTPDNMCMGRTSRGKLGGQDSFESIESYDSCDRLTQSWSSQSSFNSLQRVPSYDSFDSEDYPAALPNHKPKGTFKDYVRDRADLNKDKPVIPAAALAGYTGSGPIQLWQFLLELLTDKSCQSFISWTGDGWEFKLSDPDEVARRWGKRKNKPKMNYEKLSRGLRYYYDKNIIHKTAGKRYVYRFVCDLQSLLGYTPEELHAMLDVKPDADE
Method: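 gcPBM negative-control 36-bp genomic probes lacking TF binding sites. Each was incubated with recombinant human ETS1 or RUNX1 alone and detected by antibody fluorescence. Values are medians over replicate spots (4 spots for the ETS1-RUNX1 arrays, 3 for the ETS1-ETS1 array). The probes sit in constant array flanks that are not printed.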

Sequence | TF binding intensity
ACATCTCATGGTTTTAAAGTAAATGAATTAAAAGTC (protein concentration 10 nM) | 116
GCTGGGAGACAGAGCCAGACACTGTCTCAAAAAAAA (protein concentration 10 nM) | 110
GTTGTTATGCAAGGTTGTGGTTTTTGCAGTCTTTTG (protein concentration 1 nM) | 498
CACAATAAAGCCGCAACCGCAGGAGGCAGAAGGGTG (protein concentration 1 nM) | 793
ATAAAGTACATTAATTCATTCATCCAGCAAGAGTGT (protein concentration 10 nM) | 122
CTACAAGTCGTGAAGGGGCGAGGCGCAAAAGCGTAG (protein concentration 10 nM) | 125
TGACCGGCAGGCCCGAAGCCCCCTGGGATGCCTGGC (protein concentration 10 nM) | 105
GTCCCGGCTCGACTCAGTCCTCCAGCCGCCCGGGGA (protein concentration 10 nM) | 120
CTAAATGGCATCTGATGTGGTATCTCTCCTCAGTTC (protein concentration 1 nM) | 455
GTGTGTGAGCGTGTACCCACAATGTGTAACTTAATT (protein concentration 1 nM) | 484
GTCTTGTTACTGGAGTGTGATAGCACCTAATAATAT (protein concentration 10 nM) | 150
ACCTGGCTGTCTGGCTCCTTACTTTCCACCATTTTC (protein concentration 10 nM) | 132
CTGGGCCATTAACCTCAGCAGAAAAATGCTTTTTGC (protein concentration 10 nM) | 97.6
AGGTGCACGATGGGTGGGGAGCTGCTCAGGGCACTG (protein concentration 10 nM) | 112
AGTCTAGTTTTGCTCTTTAAAATCACCATCTGTATC (protein concentration 10 nM) | 138
CAGGCATCTGTCATGCCCAGTAATTAATTGCTCCAA (protein concentration 10 nM) | 117
TTGTGTTCTTATCAAATTATTAAGATTTTAGGTGAG (protein concentration 10 nM) | 133
TTATAATACATGTGCAGTATATTTTCTTGAAACTTC (protein concentration 10 nM) | 110
CAGGCTGTGGTTTCCATCATGAACACGTGATCCAGC (protein concentration 10 nM) | 127
AATATCTACAGGGCTCACTCTCCCATGCTCTTCAGG (protein concentration 10 nM) | 108
ATACATACCTTTCACCCTCCATTGTGTGAGGCCCAG (protein concentration 10 nM) | 114
CCCACTGTAATAGGCAGATACTGATGAAGTCCTGCA (protein concentration 10 nM) | 147
GCGTTCGAGGGACACTGGACATCTGGTGGCCCTCCA (protein concentration 10 nM) | 93.7
TCACTCTCTGGACAGGGCCCTCTGAGCAAGCAACCA (protein concentration 10 nM) | 109
CGTTCGTTCGACAGCTCTTGTGGTAAACAGCGTCAA (protein concentration 10 nM) | 132
CCTGTTCTGTGTTTGGAGCCAGCAGAGCAGGGAGGA (protein concentration 10 nM) | 153
ACAGGCCCTCCAGGTGTTGAAACCATGCTGGGCTGA (protein concentration 10 nM) | 102
